Columns and labels:
Assay in all cases: PBM binding z-score (relative to random genomic background probes); higher = stronger binding; sequences stand for … in GC…GCGATTGACAGCGTAGAATGAAGG
[1] = test system: FXR:RXRa (NR concentration 270 nM, RXRa partner concentration 90 nM)
Procedure, shortened: (§1)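 Ligand-free nuclear receptor dimers were bound for 1 h to custom Agilent 4×180K protein-binding microarrays. Detection used antibodies against each partner (one per run). Binding z-scores rest on regression-normalized fluorescence, with random background probes as the reference.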

[2] = test system: LXRa:RXRa (NR concentration 270 nM, RXRa partner concentration 90 nM)
Procedure, shortened: as §1

[3] = test system: LXRa homodimer (NR concentration 270 nM)
Procedure, shortened: as §1

[4] = test system: LXRb:RXRa (NR concentration 270 nM, RXRa partner concentration 90 nM)
Procedure, shortened: as §1

[5] = test system: LXRb homodimer (NR concentration 270 nM)
Procedure, shortened: as §1

[6] = test system: PPARa:RXRa (NR concentration 270 nM, RXRa partner concentration 90 nM)
Procedure, shortened: as §1

[7] = test system: PPARg:RXRa (NR concentration 180 nM, RXRa partner concentration 90 nM)
Procedure, shortened: as §1

[8] = test system: PPARg:RXRa 270nM:90nM, anti-RXR (NR concentration 270 nM, RXRa partner concentration 90 nM)
Procedure, shortened: as §1

[9] = test system: PPARg:RXRa 30nM:10nM, anti-RXR (NR concentration 30 nM, RXRa partner concentration 10 nM)
Procedure, shortened: as §1

[10] = test system: PPARg:RXRa 90nM:30nM, anti-RXR (NR concentration 90 nM, RXRa partner concentration 30 nM)
Procedure, shortened: as §1

[11] = test system: PPARg:RXRa DBDmut IVT, anti-RXR (DBD mutation: RXRa K156A/R161A, NR concentration 270 nM, RXRa partner concentration 90 nM)
Procedure, shortened: as §1

[12] = test system: PPARg:RXRa IVT, anti-PPARg (NR concentration 270 nM, RXRa partner concentration 90 nM)
Procedure, shortened: as §1

[13] = test system: PPARg DBDmut:RXRa IVT, anti-PPARg (DBD mutation: PPARg1 K132A/R137A, NR concentration 270 nM, RXRa partner concentration 90 nM)
Procedure, shortened: as §1

[14] = test system: PPARg DBDmut IVT, anti-PPARg (DBD mutation: PPARg1 K132A/R137A, NR concentration 270 nM)
Procedure, shortened: as §1

[15] = test system: PPARg homodimer (NR concentration 180 nM)
Procedure, shortened: as §1

[16] = test system: PXR:RXRa (NR concentration 270 nM, RXRa partner concentration 90 nM)
Procedure, shortened: as §1

[17] = test system: PXR homodimer (NR concentration 270 nM)
Procedure, shortened: as §1

[18] = test system: RARa:RXR (NR concentration 270 nM, RXRa partner concentration 90 nM)
Procedure, shortened: as §1

[19] = test system: RARa homodimer (NR concentration 270 nM)
Procedure, shortened: as §1

[20] = test system: RARb:RXRa (NR concentration 270 nM, RXRa partner concentration 90 nM)
Procedure, shortened: as §1

| Sequence | PBM binding z-score [1] | PBM binding z-score [2] | PBM binding z-score [3] | PBM binding z-score [4] | PBM binding z-score [5] | PBM binding z-score [6] | PBM binding z-score [7] | PBM binding z-score [8] | PBM binding z-score [9] | PBM binding z-score [10] | PBM binding z-score [11] | PBM binding z-score [12] | PBM binding z-score [13] | PBM binding z-score [14] | PBM binding z-score [15] | PBM binding z-score [16] | PBM binding z-score [17] | PBM binding z-score [18] | PBM binding z-score [19] | PBM binding z-score [20] |
| --- | --- | --- | --- | --- | --- | --- | --- | --- | --- | --- | --- | --- | --- | --- | --- | --- | --- | --- | --- | --- |
| CATACAGGGACAGCTAGGCCAGAGTAGGGACGGC | -0.116 | -0.651 | -0.464 | -0.85 | -0.351 | -0.533 | 0.544 | -0.673 | -0.277 | -0.633 | -0.69 | -0.181 | -1.17 | 0.371 | -0.647 | -0.731 | -0.605 | -0.361 | 0.0521 | 0.723 |
| CAAACTAGGTCACAGAGGTCAAACTCCGTGCGTA | 7.52 | 6.77 | 8.67 | 6.55 | 2.84 | 6.69 | 10.2 | 8.44 | 7.14 | 8.85 | 8.63 | 8.81 | 2.84 | 2.43 | 5.38 | 6.91 | 12.1 | 7.81 | 3.49 | 5.52 |
| TGAATGAAGTTAAAGATCAGGGAACGTGGCGTCG | -0.402 | -0.168 | -0.348 | -0.389 | -0.518 | 0.212 | 0.843 | 1.61 | 0.713 | 1.3 | -0.838 | -0.0985 | 0.102 | 0.236 | -0.094 | -0.563 | -0.811 | -0.169 | -0.374 | -0.227 |
| AGTCAAAGTTCATCTAGGTAACGAAAGATATGCT | 6.43 | 5.78 | 4.68 | 3.86 | 1.83 | 5.26 | 7.04 | 6.66 | 3.55 | 5.72 | 0.744 | 4.11 | 1.97 | 1.3 | 3.18 | 5.26 | 6.53 | 4.34 | 2.16 | 5.15 |
| ATCGAAAGGTCGACGAGGAGAGTATACACCGTTT | 3.22 | 3.26 | -0.0644 | 2.71 | 0.517 | 4.05 | 2.55 | 2.76 | 1.4 | 1.8 | 0.291 | 1.39 | 1.26 | 0.739 | 1.33 | 2.4 | 0.432 | 3.03 | 0.544 | 3.66 |
| TCTGCTGGGTCAACGATGGTCAGCTAATCTGCTA | 2.59 | 1.95 | -0.835 | 1.16 | -0.168 | 3.19 | 1.92 | 2.57 | 1.69 | 2.14 | 3.36 | 3.7 | 1.06 | 0.239 | 0.518 | 1.46 | -1.34 | 2.07 | -1.24 | 3.6 |
| CTTAGTTGGTCAAGGTCACACACGCTATAGGTAC | 4.69 | 4.17 | 2.15 | 4.03 | 1.14 | 4.51 | 4.28 | 4.71 | 2.33 | 3.77 | 4 | 4.92 | 0.864 | 1.4 | 2.76 | 4.35 | 2.79 | 4.4 | 2.07 | 4.35 |

— the supplement of paper PMC6555819
